Measurements: PubChem BioAssay (NCATS)
Results filed as inconclusive are left out. Values without a mark were called inactive. Calls come from the whole dose curve; as a rule, active = well fitted curve in the direction sought with a large enough effect; inconclusive = small, poorly fitted or top-dose-only effect, or another doubt; inactive = no such curve, though single readings can be large or run the other way.

Target: Metallo-beta-lactamase type 2 (Klebsiella pneumoniae) (UniProt C7C422)
Experiment: qHTS to identify inhibitors of the New Delhi Metallo-beta-lactamase (NDM): assay validation screen against the NCATS LOPAC Collection (AID 1794843);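 note: nitrocefin turnover by NDM-1 measured as 485 nm absorbance at plateau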
Conditions: NDM-1 enzyme, nitrocefin hydrolysis, absorbance 485 nm; series mostly up to 38.4 µM; activity change, negative = inhibition: at the top concentration
Text: Assay Submitter (PI): James Inglese Ph.D., Patricia Dranchak Ph.D., Mahesh Aitha Ph.D.
Assay Development and Screening Technology Laboratory (ADST)
National Center for Advancing Translational Sciences (NCATS), Rockville, MD
National Institute of Health (NIH), Bethesda, Maryland
The metallo-beta-lactamases (MBL) are a main antibiotic resistance mechanism evolved by bacteria. There is an urgent clinical need for MBL inhibitors to mitigate this growing threat. To support a machine-based learning study, qHTS has been used to experimentally test inhibitors identified by prediction tools.
PROTOCOL TABLE (as described by Inglese et al., 2007)
SEQUENCE No. (e.g., 1, 2, 3, etc.); […] (e.g., enzyme, Incubation, Reagent, etc.); VALUE; DESCRIPTION
1; NDM-1; 4 uL of 3 nM enzyme in 50 mM HEPES (pH 7.0), 1 uM Zn2SO4, 0.01% Tween20; Use BioRaptr to dispense into Aurora black, clear bottom low base 1536-well plates
2; Compounds; 23 nL; Use Pin Tool (Wako) to transfer DMSO control and library compounds in DMSO
4; Reagent; 2 uL of 50 uM nitrocefin
6; Detector; Absorbance at 485 nm (bandwidth = 5 nm, 25 flashes/well) on Tecan Infinity
NOTES (numbers refer to sequence above)
1; Column 1 of each plate received assay buffer without enzyme and columns 2-48 received enzyme for a final assay concentration of 2 nM.
2; Control plate contained DMSO in columns 1, 2, 3, and 4.
3; Compound interaction with enzyme.
5; Substrate interaction with enzyme, plateau phase of kinetics.
6; Default reader settings were applied for absorbance read at 485 nm, bandwidth = 5 nm, 25 flashes/well.
Inglese J, Shamu CE, Guy RK. 2007. Reporting data from high-throughput screening of small-molecule libraries. Nat Chem Biol. doi:10.1038/nchembio0807-438
Yasgar A, Shinn P, Jadhav A, Auld D, Michael S, Zheng W, Austin CP, Inglese J, Simeonov A. 2008. Compound Management for Quantitative High-Throughput Screening. J Lab Autom 13:79 - 89. doi:10.1016/j.jala.2007.12.004
% is set by controls: 0 for no effect and ±100 for the full control effect.

Chain of Metallo-beta-lactamase type 2 (Klebsiella pneumoniae) (C7C422 whole entry, looked up): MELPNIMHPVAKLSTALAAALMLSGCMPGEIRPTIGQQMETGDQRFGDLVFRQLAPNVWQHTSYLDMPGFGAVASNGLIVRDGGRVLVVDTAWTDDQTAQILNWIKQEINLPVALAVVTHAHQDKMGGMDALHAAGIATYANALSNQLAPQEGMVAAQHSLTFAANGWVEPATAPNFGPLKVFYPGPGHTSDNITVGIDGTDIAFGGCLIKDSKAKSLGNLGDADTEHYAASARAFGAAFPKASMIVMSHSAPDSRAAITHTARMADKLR

Row | Compound | activity change, negative = inhibition
1 | COc1cc2nc(N3CCCN(C)CC3)nc(NC3CCN(Cc4ccccc4)CC3)c2cc1OC | -5.11%
2 | CCN(CC)CC#CCOC(=O)C(O)(c1ccccc1)C1CCCCC1 (stereo unspecified) | -1.45%
3 | CCN1CCCC1CNC(=O)c1cc(S(N)(=O)=O)ccc1OC (stereo unspecified) | -7.72%
4 | CCN(CC)CCn1c(=O)c(Cc2ccc(OC)cc2)nc2ccccc21 | -5.15%
5 | COc1cc2ncnc(Nc3cccc(Cl)c3)c2cc1OC | -3.22%
6 | CC1CC2C3CCC4=CC(=O)C=C[C@]4(C)[C@@]3(F)[C@@H](O)C[C@]2(C)[C@@]1(O)C(=O)CO (stereo partly specified) | -12.4%
7 | OCc1ccc(-c2nn(Cc3ccccc3)c3ccccc23)o1 | -2.61%
8 | O=C(O)C1CCCN(CCC=C(c2ccccc2)c2ccccc2)C1 (stereo unspecified) | 2.62%
9 | CC(C)NCC(O)c1ccc(NS(C)(=O)=O)cc1 (stereo unspecified) | -4.22%
10 | Nc1nc(N)c2nc(CNc3ccc(C(=O)NC(CCC(=O)O)C(=O)O)cc3)cnc2n1 (stereo unspecified) | 0.82%
11 | NC(=O)c1ccc2[nH]ccc2c1 | -1.76%
12 | NC(=O)c1cccc(N)c1 | -2.44%
13 | CC1=C(C(=O)O)N2C(=O)[C@@H](NC(=O)C(N)c3ccccc3)[C@H]2SC1 (stereo partly specified) | 16.8%
14 | CNS(=O)(=O)CCc1ccc2[nH]cc(C3CCN(C)CC3)c2c1 | -1.24%
15 | Cc1ccc(S(=O)(=O)N[C@@H](Cc2ccccc2)C(=O)CCl)cc1 | -18.8%
16 | CCCCS(=N)(=O)CCC(N)C(=O)O (stereo unspecified) | -1.48%
